Assay outcomes (PubChem BioAssay)
A selection follows.
aSyn 5UTR act: Activators working through SNCA 5'UTR binding (MLPCN); AID 1814; activity score, % (tested at 7.5 µM), hits read low; alpha-synuclein 5'UTR reporter, activators screen; hit rate 7.1% among 300,000; in the data active = activity score below about -60%
Of the large screens only hits and unclear results are named; the others gave an inactive call.

O=C(Nc1ccccc1O)c1ccccc1O	aSyn 5UTR act -133
CCOC(=O)c1cccc(NC(=O)c2cnc3ccccc3n2)c1	aSyn 5UTR act -106
CCCCc1nnc(NC(=O)c2oc3ccccc3c2C)s1	aSyn 5UTR act -96
CCC(=O)n1nc(-c2ccc(OC)cc2)nc1NCc1cccs1	aSyn 5UTR act -102
Cc1ccc(/C=C/C(=O)c2ccccc2O)cc1	aSyn 5UTR act -121
CN1CCN(c2ccc(-c3ccnn3C(=O)Nc3ccccc3)cc2)CC1	aSyn 5UTR act -72
C/C(=N\NC(=O)c1csc(C)c1C)c1ccc(C)s1	aSyn 5UTR act -93
Nc1ccc2oc(=O)c3ccccc3c2c1	aSyn 5UTR act -174.1
COc1ccc2c(c1)C1=NN(/C(C)=C/C(C)=O)C(c3ccc(F)cc3)C1CC2 (stereo not given)	aSyn 5UTR act -78
Cc1cc(C(=O)Nc2ccc3c(c2)OCO3)no1	aSyn 5UTR act -107
Cn1c(C(=O)NC2CCCCC2)cc2sccc21	aSyn 5UTR act -147.4
Cc1ccc2c(c1)c1nc3ccccc3nc1n2C	aSyn 5UTR act -90
Cn1c(/C=C/c2ccccc2)nc2ccccc2c1=O	aSyn 5UTR act -137
O=c1cc(-c2ccccc2)[nH]c2cc(Cl)ccc12	none
CCc1ccc(-c2cc(C(=O)Nn3cnnc3)c3ccccc3n2)cc1	none
CCn1c(SCC(=O)Nc2ccc(C(C)=O)cc2)nc2ccccc21	aSyn 5UTR act -70
O=[N+]([O-])c1ccccc1N/N=C/c1cc2ccccc2nc1Cl	aSyn 5UTR act -206
O=c1[nH]c(N/N=C/c2ccccc2)nc2ccccc12	aSyn 5UTR act -212
O=c1oc2ccc(Cl)cc2cc1-c1ccccc1	aSyn 5UTR act -70
Cn1c(NC(=O)c2ccc(F)cc2)nc2ccccc21	aSyn 5UTR act -103
Cc1ccc(/C(=N/Nc2ncnc3ccccc23)C(=O)O)cc1	aSyn 5UTR act -69.0
Cc1nc2c(s1)sc1ccccc12	aSyn 5UTR act -76
Clc1cccc(Cl)c1Cn1nnc(N2CCCC2)n1	aSyn 5UTR act -64.5
O=C(Nc1cccc(-c2cn3ccccc3n2)c1)c1cnccn1	aSyn 5UTR act -87
N#Cc1cc2c(nc1SCC(=O)Nc1sc3c(c1C#N)CCC3)CCCCC2	aSyn 5UTR act -122.1
COc1ccc(OCc2cc(C(=O)N(C)Cc3nnc(C)o3)no2)c(Cl)c1	aSyn 5UTR act -120.8
CNc1ncc(C(=O)c2ccc(Br)cc2)s1	aSyn 5UTR act -108.0
O=C(Nc1ccccc1-c1ccccc1)C12CC3CC(CC(C3)C1)C2	aSyn 5UTR act -78
O=C(/C=C/c1ccc(Br)cc1)c1ccc(NC2=NCCCS2)cc1	aSyn 5UTR act -99
O=C(Nc1ccccc1)c1ccc(-c2ccccc2)s1	aSyn 5UTR act -215
COc1ccc(-c2nc(C#N)c(NCCc3ccccc3)o2)cc1OC	aSyn 5UTR act -142
Nc1cccc2c1C(=O)N(CCOc1ccc(F)cc1)C2=O	aSyn 5UTR act -118
N/C(=N\OC(=O)CSc1ccccc1)c1ccncc1	aSyn 5UTR act -91
COc1cc(/C=C2/C(=N)N3N=C(CC(=O)N4CCOCC4)SC3=NC2=O)ccc1OCc1ccccc1	aSyn 5UTR act -129
O=C(Nc1nnc(C2CC2)s1)C1Cc2ccccc2CN1S(=O)(=O)c1cccs1 (stereo not given)	aSyn 5UTR act -66
CCOc1ccc2nc3sc(C(=O)N4CCN(C)CC4)c(N)c3cc2c1	aSyn 5UTR act -80
CCOc1ccccc1CNS(=O)(=O)c1ccc(-c2cnc(C3CC3)o2)cc1	none
O=C(Oc1ccc2ccc(OC(=O)N3CCCCCC3)cc2c1)N1CCCCCC1	aSyn 5UTR act -81
Cc1ccc(N(CC(=O)NCCSc2ccccn2)S(C)(=O)=O)cc1	aSyn 5UTR act -98
CC(=O)c1ccc(NC(=O)CCc2nnc3ccc(N4CCCC4)nn23)cc1	aSyn 5UTR act -95
Cc1ccc2nc(/N=C(\N)NC(=O)NC3CCCCC3)nc(C)c2c1	aSyn 5UTR act -149.4
Cc1ccc(C)c(NC(=S)NNC(=O)c2csc(C)c2C)c1	aSyn 5UTR act -91.5
Cn1cccc1C(=O)NNC(=O)COc1ccccc1F	aSyn 5UTR act -87
CCN1CCN(Cc2ccc(NC(=O)c3cc(NC(=O)C(=O)c4c[nH]c5ccccc45)cc(OC)c3)cc2C(F)(F)F)CC1	none
Oc1ccc(-c2csc(Nc3ncccn3)n2)cc1	aSyn 5UTR act -153.7
CC(/C=N/NC(=O)c1cnccn1)=C\c1ccco1	aSyn 5UTR act -116.7
COc1ccc2cc(C(=O)Nc3ccccc3)sc(=O)c2c1OC	aSyn 5UTR act -78
O=C(O)CSc1nc2sc3c(c2c(=O)n1Cc1ccccc1)CCCCC3	aSyn 5UTR act -230
Brc1ccc2oc3c(N4CCOCC4)ncnc3c2c1	aSyn 5UTR act -157.5
Cc1ccccc1CS(=O)(=O)c1ncc(Cl)c(C(=O)Nc2ccc(F)cc2)n1	none
COCc1cc(C)nc2sc(C(=O)NN)c(-n3cccc3)c12	none
CCC(C)c1ccc2oc(-c3ccc(NC(=O)Cn4cnc5c(=O)n(C)c(=O)n(C)c54)cc3)nc2c1 (stereo not given)	aSyn 5UTR act -114
Cc1cccc(-n2cnc(C(=O)NC3CCCCCC3)c2)n1	aSyn 5UTR act -100.9
CCN1CCN(C(=O)c2ccc(-c3nc4ccccc4s3)s2)CC1	aSyn 5UTR act -66
Cc1cccc(-n2ncc3c(N4CC(C)CC(C)C4)ncnc32)c1 (stereo not given)	aSyn 5UTR act -109
S=C(Nc1nc2c(s1)CCCC2)NC1CC1	aSyn 5UTR act -92
